Source: PubChem BioAssay (NCI)
Where “and” joins values, the source holds several entries; their conditions need not be identical. Equal values may be shown once. About 79,000 compounds went through this panel and 15% of them were active in at least one assay; those are over-represented in the sample as a whole. More than one record can exist for a structure, and the calls need not agree. Calls of active or inactive are those of the source. No stated cut-off is given here; in the data, active means growth inhibition above about 70%; inactive means the rest.

Tests used:
[1] = NCI Yeast Anticancer Drug Screen. Data for the rad50 strain (AID 155);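 further: 0% = growth of vehicle-only cultures of the same strain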; details: S. cerevisiae rad50 strain growth inhibition, stronger effect = higher value; at 50.0 µM unless noted
Method in brief: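 Growth of the mutant yeast was measured after compound exposure and referenced to vehicle-treated cultures.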

[2] = NCI Yeast Anticancer Drug Screen. Data for the mec2-1 strain (AID 157); details: S. cerevisiae mec2-1 strain, stronger effect = higher value; at 50.0 µM unless noted
Method in brief: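 Each compound was tested on mec2-1 yeast, a strain altered in DNA damage repair or cell cycle control. Growth inhibition is reported relative to vehicle.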

[3] = NCI Yeast Anticancer Drug Screen. Data for the sgs1 mgt1 strain (AID 161);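 further: 0% = growth of cultures given vehicle only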; details: S. cerevisiae sgs1 mgt1 strain, stronger effect = higher value; at 50.0 µM unless noted
Method in brief: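 Mutant yeast exposed to compound; growth scored against vehicle-only wells.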

[4] = NCI Yeast Anticancer Drug Screen. Data for the cln2 rad14 strain (AID 165);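 further: 0% = growth equal to vehicle treated cultures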; details: S. cerevisiae cln2 rad14 strain, stronger effect = higher value; at 50.0 µM unless noted
Method in brief: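 Test compounds were added to cln2 rad14 yeast cultures; inhibition of growth was then determined by comparison with vehicle treatment.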

[5] = NCI Yeast Anticancer Drug Screen. Data for the bub3 strain (AID 167); details: S. cerevisiae bub3 mutant strain, stronger effect = higher value; at 50.0 µM unless noted
Method in brief: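 Whole-cell yeast assay. The mutant strain was incubated with compounds, and growth inhibition was determined by comparison with vehicle-treated cells.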

[6] = NCI Yeast Anticancer Drug Screen. Data for the mlh1 rad18 strain (AID 175); details: S. cerevisiae mlh1 rad18 strain growth inhibition, stronger effect = higher value; at 50.0 µM unless noted
Method in brief: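 Inhibition values reflect reduced growth of mutant yeast versus vehicle-treated controls following compound exposure; the mutations affect DNA damage repair.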

Measured: growth inhibition

O=C(CC1(O)C(=O)Nc2ccc(Br)cc21)c1ccc2c(c1)OCO2 (centres undefined)
inactive: [1] 2.7% | [2] 5.35% | [3] 11.4% | [4] -6.5% | [5] 36.5% | [6] -1.15%

COC(=O)[C@H](Cc1c[nH]c2ccccc12)NC(=O)OCC1OC(n2cc(C)c(=O)[nH]c2=O)CC1N=[N+]=[N-] (some centres undefined)
inactive: [1] -0.35% | [2] -20.4% | [3] -3.5% | [4] 9.3% | [5] -13.6% | [6] -79.5%

O=C(C/C(CCC(=O)N(Cc1ccccc1)Cc1ccccc1)=N/Nc1ccc([N+](=O)[O-])cc1[N+](=O)[O-])c1ccccc1
inactive: [1] 42.9% | [2] 29.9% | [3] 60% | [4] 41.6% | [5] 1.05% | [6] 61.8%

N=c1ccccn1C(=O)C1=Cc2cc(Cl)cc(Cl)c2OC1
inactive: [1] -15.6% | [2] 0.75% | [3] -1.85% | [4] -25.8% | [5] 7.65% | [6] -2.25%

NC(COC(=O)NCCCl)C(=O)O (centres undefined)
inactive: [1] 12.7% | [2] -6.95% | [3] -0.35% | [4] -11.5% | [5] 22.1% | [6] 18.6%

CCOC(=O)c1c(C)nc(C)c(C(=O)OCC)c1-c1ccc(N(C)C)cc1
84% (active) and -1.3% (inactive): [3]
inactive: [1] 3.7% and -7.5% | [2] 1.75% and 1.25% | [4] -4.4% and -6.05% | [5] 1.8% and -14.7% | [6] 4.05% and 5.25%

CC(C)(C)C1CCC2c3c([nH]c4ccccc34)C3C(=O)N(c4cc(Br)cc(Br)c4)C(=O)C3C2C1 (centres undefined)
inactive: [1] 14.3% | [2] 9.15% | [3] 7.75% | [4] 18.9% | [5] 21.8% | [6] -46.5%

COc1ccc(NS(=O)c2ccccc2)cc1 (centres undefined)
inactive: [1] 10.1% | [2] 1.2% | [3] 3.1% | [4] 6.65% | [5] -2.5% | [6] 7.65%

O=C(O)C1CC1c1ccc2c(c1)OCO2 (centres undefined)
inactive: [1] -11.8% | [2] -10.4% | [3] 7.2% | [4] -34% | [5] -33.9% | [6] 1.35%

COc1ccc2c(c1)OC[C@@H]1c3cc(NC(=O)c4ccccc4)c(OCc4ccccc4)cc3N(S(=O)(=O)c3ccccc3)[C@H]21
inactive: [1] -23.9% | [2] -13.9% | [3] -2.1% | [4] -2.5% | [5] -9% | [6] 9.4%

O=CNCC(=O)O
inactive: [1] 15.6% | [2] -3.75% | [3] -15.5% | [4] -0.7% | [5] -2.55% | [6] 7.9%

OC1CC2CCCCC2CC1(O)c1ccc(OCc2ccccc2)c(OCc2ccccc2)c1 (centres undefined)
inactive: [1] 16.6% | [2] -9.55% | [3] -19% | [4] 14.8% | [5] 3.4% | [6] -5.2%

CN(C)c1ccc(/C=C/C(=O)N[C@@H]2C(=O)N3[C@@H]2SC(C)(C)[C@@H]3C(=O)O)cc1
inactive: [1] -10.3% | [2] -10.8% | [3] -11.9% | [4] 6.35% | [5] -12.8% | [6] 12.8%

CCOC(=O)CN=C1Nc2ccccc2C(=O)N2CSCC12 (centres undefined)
inactive: [1] -18% | [2] -44.7% | [3] -28.6% | [4] -16.4% | [5] -54.5% | [6] -16.8%

CCCCN(CCCC)C(=O)c1cccc(C)c1
inactive: [1] 13.7% | [2] 8.1% | [3] 4.1% | [4] -16.4% | [5] 53.2% | [6] 14.1%

CCOC(=O)c1c2ccc(/C=C/C(=O)OC)ccc-2c(C(=O)OCC)c1N
inactive: [1] -23.8% | [2] -24.4% | [3] -23.4% | [4] -23.2% | [5] -37.6% | [6] -4.35%

CCCCNC(=O)/C(=C\c1ccc(OC)c(OC)c1)NC(=O)c1ccccc1
inactive: [1] -63.5% | [2] -55.3% | [3] -34.4% | [4] -1.75% | [5] -35% | [6] -21.6%

CCC(=O)Oc1ccc(C(=O)c2ccc(OC(=O)CC)cc2)cc1
inactive: [1] 5.05% | [2] -24.9% | [3] 13.8% | [4] 11.4% | [5] 8.05% | [6] 4.1%

Cc1cccc(CO)c1NC(=O)NCCCl
inactive: [1] -0.4% | [2] -12.2% | [3] -4.55% | [4] -32.2% | [5] -17.9% | [6] 3.25%

COc1c(O)cc2c(c1O)C1OC(CO)C(O)C(O)C1OC2=O (centres undefined)
inactive: [1] -4.3% | [2] -15.4% | [3] -3.85% | [4] 19.1% | [5] -20.8% | [6] 0.5%

O=c1[nH]c(/C=C/c2ccccc2)c([N+](=O)[O-])c(=O)[nH]1
inactive: [1] -7% | [2] 2.9% | [3] -12.7% | [4] -19.6% | [5] 26.6% | [6] 16.8%

Cc1nnc(-n2cccc2)s1
inactive: [1] 0.8% | [2] -18.9% | [3] -5.3% | [4] -3.55% | [5] -4.1% | [6] 3.25%

O=C1c2ccccc2C(=O)C1c1ccc2ccccc2n1
inactive: [1] 7.85% | [2] -7.95% | [3] 3.35% | [4] 2.6% | [5] 7.05% | [6] -7.95%

COc1ccc2c(c1)[n+](=O)c(C(=O)C/C(=N/NC(=O)C[N+](C)(C)C)C(=O)Nc1cccc(C)c1C)c(C)n2O
inactive: [1] -23.6% | [2] -2.25% | [3] -41% | [4] -5.5% | [5] 22.9% | [6] -13.9%

O=C(CCl)Oc1ccc(C(=O)O)cc1
inactive: [1] -1.1% | [2] -3.55% | [3] -1.8% | [4] -3.65% | [5] 0.85% | [6] -6.7%

COc1cccc(/C=C/C(C)=N/NC(N)=O)c1
inactive: [1] 6.5% | [2] 0.25% | [3] 5.5% | [4] -7.1% | [5] 6.35% | [6] 8.65%

Cn1nc(-c2ccccc2)c(C(=O)/C=C/c2ccccc2)c(N2CCCCC2)c1=O
inactive: [1] -27.9% | [2] -11.6% | [3] -11.5% | [4] 3% | [5] 27% | [6] -27.8%

ClCCCCCNC1CCCCC1
inactive: [1] -1.2% | [2] -45.6% | [3] -4.3% | [4] -15.7% | [5] -17.2% | [6] -14.2%

Nc1ncc(C(=O)O)s1
inactive: [1] -17.3% | [2] -4.6% | [3] -23.1% | [4] 7.35% | [5] 3.35% | [6] -4.8%

COC(=O)c1cc(Br)cc(Br)c1N
inactive: [1] 26.1% | [2] -12.9% | [3] 0.3% | [4] -35.1% | [5] 3.6% | [6] 32.4%

COc1ccc(C2=C(Cl)c3cc(OC)c(OC)cc3C2Cl)cc1 (centres undefined)
inactive: [1] 14.8% | [2] 22.6% | [3] 21.2% | [4] 11.8% | [5] -0.45% | [6] -41.6%

Cc1[nH]c(N)nc(=S)c1CCCNc1ccccc1
inactive: [1] 6.45% | [2] 2.1% | [3] 6.8% | [4] -9.15% | [5] -32.3% | [6] 26.2%

CN(C)c1ccc(/C=C/C=C2\C=Cc3ccccc32)cc1
inactive: [1] 0.55% | [2] -17.9% | [3] -6% | [4] -26.2% | [5] -0.25% | [6] -2.75%

O=C(Nc1noc(-c2ccccc2)n1)c1ccccc1CNc1noc(-c2ccccc2)n1
inactive: [1] -7.75% | [2] -4.85% | [3] 0.8% | [4] -10.8% | [5] -6.7% | [6] 0%

CCCC(=O)NC(Nc1ccc(S(=O)(=O)Nc2cc(C)on2)cc1)(C(=O)OCC)C(F)(F)F (centres undefined)
inactive: [1] 32.8% | [2] -18.9% | [3] 4.75% | [4] 18.1% | [5] -14.4% | [6] -40.8%

CC(C)(C)C(=O)/C(=C/C(=O)O)C(C)(C)C
inactive: [1] -0.1% | [2] 10.7% | [3] 1.25% | [4] 7.6% | [5] -0.9% | [6] -0.95%

CCCCCCCCCCCCCCCCCn1nnnc1N
inactive: [1] -8.3% | [2] 11.6% | [3] -7.3% | [4] -9.95% | [5] -12.3% | [6] -11.4%

O=[N+]([O-])c1cc(N(c2ccccc2)c2ccccc2)c(Cl)cc1Cl
inactive: [1] -8.35% | [2] -16.1% | [3] -27.1% | [4] -2.55% | [5] 5.5% | [6] -3%

Cc1ccc(C(=O)/C=C/C(=O)c2ccc(C)cc2)cc1
inactive: [1] 4.55% | [2] 29.9% | [3] 19.2% | [4] 19.9% | [5] 14.9% | [6] 3.8%
